Laboratory results reported in ChEMBL document CHEMBL3988442, “University of Dundee, Small-Polar-MMV Screening Library” (2021).
In all, about 48,000 compounds went through this assay and about 13,000 (27%) showed an effect of 50% or more. This is one part of the list.

These compounds were tested on Wolbachia pipientis (assay: Anti-Wolbachia Cell-Based Screen). Details: 5 µM.
Type: functional
Parameters: scale not given: in the data most compounds retested in dose-response had high values

SMILES | Percent Effect [%]
Cc1cnc(N2CCC[C@@H]3CN(S(C)(=O)=O)C[C@@H]32)nc1 | 11.33
O=C(c1cnc2[nH]c(=O)[nH]c(=O)c2c1)N1CCCC1C1CCCCC1 (stereo unspecified) | 5.907
Cc1cc(N2CCN(C(=O)[C@@H]3C[C@@H]4C=C[C@H]3C4)CC2)nc2ccccc12 | 54.26
OC(CN(Cc1ccccc1)Cc1ccncc1)c1cccs1 (stereo unspecified) | 13.62
CC(C)NC(=O)C(c1ccccc1)N1CCn2c(nnc2C2CC2)C1 (stereo unspecified) | 0.9151
COCCN1CCN(CC2(O)CCCCC2)CC1 | -7.115
COCC1CC2(CCN(C(=O)c3cccc(C)c3)CC2)CO1 (stereo unspecified) | -11.23
Cc1noc([C@@H]2C[C@@H]3CCN(CC4CCOCC4)C[C@H]3O2)n1.O=C(O)C(F)(F)F | 8.264
O=C1OCCN1CCCN1CCCC1c1ccc(O)cc1 (stereo unspecified) | -23.79
O=C(c1cccnc1)N1C[C@@H]2CC[C@H](C1)N(Cc1ccc(F)cc1Cl)C2 | -16.95
Cc1ccc(C(=O)NCCC(C)C)cc1NS(C)(=O)=O | -0.7863
O=C(NCC1CCCO1)c1cc(-c2cccnc2)c2cnccc2n1 (stereo unspecified) | 70.74
Cc1c(F)cccc1NC(=O)N(C(C)CS(C)(=O)=O)C1CC1 (stereo unspecified) | -14.75
CCCS(=O)(=O)N1CC[C@H]2OCC[C@@]2(c2nnc(C)o2)C1 | -9.465
O=C(N[C@@H]1CN(Cc2ccoc2)[C@@H]2CCCO[C@@H]21)C1CC1.O=C(O)C(F)(F)F | 105.3
CC(C)(C)C(=O)N1CCCC1c1ccc(C(=O)N2CCOCC2)s1 (stereo unspecified) | -16.89
O=C(c1ccc(Cl)cc1)N1CCn2c(nn(-c3cccc(Cl)c3)c2=O)C1 | 114.6
CN1CCOC[C@H]1c1nc(C(C)(C)C)c[nH]1 | 12.45
N#Cc1cc(NC(=O)c2cc[nH]n2)ccc1N1CCC(O)CC1 | -7.892
CN1CCC(Cc2cc(Nc3ncccn3)ncn2)CC1 | -2.002
Cc1noc(C2CCN(C(=O)c3cc(Br)ccc3F)CC2)n1 | 2.952
CN(CCO)Cc1cc(Cl)ccc1OCC(O)CN1CCCCCC1 (stereo unspecified) | 92.98

SMILES | Percent Effect [%]
O=C(CCc1ccccc1Br)NCC(=O)NCc1ccccc1 | 2.467
CC(=O)NC[C@H]1OC[C@@H](NC2CCC(F)(F)CC2)[C@@H]1O | -10
Cc1nc2cc(C(=O)N(CCC#N)CCC#N)ccc2n1C | -0.9305
COCC(=O)N1CCC2(CC(C(=O)NCc3cccnc3)=NO2)C1 (stereo unspecified) | -9.027
CN(Cc1cccnc1)[C@@H]1CN(C(=O)CC2CC2)[C@@H]2CCCO[C@H]12.O=C(O)C(F)(F)F.O=C(O)C(F)(F)F | 108.9
COc1ccnc(N2CCC3(CC2)[C@H](O)C[C@@H]3OCCN(C)C)n1 | -4.525
Cc1ccc(-n2nnc(C(=O)Nc3cc(C)nn3C)c2C2CC2)cc1 | -15.14
CC(C)NC(=O)CC(C)NCc1ccc(F)cc1Cl (stereo unspecified) | 10.92
Cc1ccc(C(=O)N2CC(c3cccnc3)C2)cc1N1CCNC1=O | -5.741
CCN1CCn2nc(CCC(=O)N3CCCC3)cc2C1 | 0.2115
CNCC(=O)NC1CC(C)(C)Cc2nc(C(C)(C)C)ncc21 (stereo unspecified) | 107.2
CC(=O)N1C[C@@H](c2ccsc2)[C@@H]2CN(Cc3cccc(Cl)c3)CC[C@@H]21 | 2.234
CCc1nc(CN2CCCN(C(=O)c3cccn3C)CC2)cs1 | -9.878
Cc1cc(C(=O)N2CCCC(c3noc(C)n3)C2)[nH]n1 (stereo unspecified) | -10.2
COc1cc(C)nc(N2CCN(C(=O)CNC(C)(C)C)CC2)n1 | -7.081
CCn1cc2c(n1)CN(S(=O)(=O)c1ccc(C)cc1)CC2COC (stereo unspecified) | -1.212
CCCc1cc(C(=O)N2Cc3ccccc3C2)[nH]n1 | 5.853
Cc1ccn(CCC(=O)NCCc2ccco2)n1 | 109.8
CC(=O)N[C@@H]1CN(C(=O)c2cc3ccccc3[nH]2)C[C@H]1c1ccc(C)o1 | 5.04
CCN1CCN(c2ccc(NC(C)c3nc(C(C)C)no3)c(C)c2)CC1 (stereo unspecified) | 117.8
CC(c1ccco1)N(C)Cc1cccc(C(=O)Nc2nccn2C)c1 (stereo unspecified) | 19.16
Cc1ccc(C2(O)CCN(Cc3nc(C)n4ccccc34)CC2)nc1 | -9.121

SMILES | Percent Effect [%]
Cc1ccc(C(=O)NC2CCOc3ccccc32)cc1S(C)(=O)=O (stereo unspecified) | 118
Cc1nnsc1CN1C[C@H]2CC[C@@H]1CN(Cc1ccccc1)C2 | 2.749
Cc1ccc(C(=O)N2CCCC2c2nnc3n2CCCCC3)o1 (stereo unspecified) | -4.034
CCC(C)N(Cc1ccncc1)C(=O)CCC(=O)OC (stereo unspecified) | -41.55
Cc1nc(CN(C)C2CCN(Cc3cnc(C)s3)C2)no1 (stereo unspecified) | 106.5
CC(Cn1cncn1)NC1CCN(Cc2cccc(O)c2)CC1 (stereo unspecified) | -16.09
CN1CCC(c2cccc(Cc3ccccc3)n2)CC1 | 111.8
Cc1cc(N2CCC3(CCCN(CCO)C3=O)C2)nc2cc(Cl)ccc12 (stereo unspecified) | 98.58
CC(C)N1CCCc2sc(C(=O)NC3CC3)nc21 | -0.2474
O=C(CC(F)(F)F)N1C[C@H]2CC[C@@H]1CN(Cc1ccccc1)C2 | -26.8
COc1cc(C(=O)NC(CC(=O)O)c2cccs2)cc(Cl)c1OC (stereo unspecified) | 14.71
CC1CCN(c2cc(NC(=O)C3CC3)ncn2)CC1 | 10.56
CC(C)(C)n1ncc2c(=O)[nH]c(N3CC(O)C3)nc21 | 23.02
Cc1cnn(CC2CCCCN2Cc2ncc(C(C)(C)C)o2)c1 (stereo unspecified) | 103.7
CSCC[C@H](NC(C)=O)C(=O)N(C)Cc1ccc(-n2cccn2)cc1 | -22.5
N#Cc1cccnc1OC1CCN(C(=O)NCc2ccccc2)CC1 | 7.798
Cc1nn(C)c(C)c1C1COCCN1C(=O)c1cc(F)ccc1F (stereo unspecified) | 96.87
O=C(NCc1ccccn1)NC1CCOc2ccccc21 (stereo unspecified) | 10.12
Cn1cc(CN2CCOCC3(C2)CN(c2ccccc2)C(=O)CO3)cn1.O=C(O)C(F)(F)F (stereo unspecified) | -5.421
CN(C)S(=O)(=O)c1ccc(CNC(=O)C2CC2)cc1 | 8.545
Cn1ccc2cc(CC3COCCN(C(=O)c4cccnc4)C3)ccc21 (stereo unspecified) | 69.9
Cc1cnc(C(=O)N2CCCCC2c2nc(C)cs2)cn1 (stereo unspecified) | 81.82
